Screening results from PubChem.
COUP-TFII inh: blocks human COUP-TFII nuclear receptor; P24468; HEK293T NGFI-A luciferase reporter, luminescence; inhibition, % at 8.6 µM; 370,000 tested, 0.7% active;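 active = inhibition above a per-plate cutoff, mean inhibition of test wells between control levels plus 3 SD, cut at about 38% in these data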;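 also: cells cotransfected with COUP-TFII expression vector driving the NGFI-A reporter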
SRC1 inh: inhibitors of human steroid receptor coactivator 1 (SRC1) | HEK293 GAL4-SRC1 luciferase reporter, luminescence | inhibition, % at 3.6 µM | 360,000 tested, 0.12% active | AID 588354;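 active = inhibition above the campaign mean plus 3 SD, with each screening campaign given its own cutoff, cut at about 60% in these data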
Gli-Sufu block: blocks Gli-Sufu signaling in a luciferase reporter. inhibition, % at 5 µM. Sufu-KO-LIGHT fibroblasts, Gli luciferase reporter luminescence. AID 588413. 340,000 tested, 0.74% active;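 active = inhibition above about 55%, limit read from the data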
NCOA3 inh: human NCOA3 inhibition | Q9Y6Q9 | HEK293 GAL4-SRC3 luciferase reporter, luminescence | inhibition, % at 3.6 µM | 360,000 tested, 0.17% active;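 active = inhibition above a per-campaign cutoff, the mean of all compounds plus 3 SD, cut at about 60% in these data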;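 also: higher means less SRC3-driven luciferase light from the GAL4 reporter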
SRC2 inh: inhibits human steroid receptor coactivator 2; Q15596; HEK293 GAL4-SRC2 luciferase reporter, luminescence; inhibition, % at 9 µM; 370,000 tested, 0.17% active; AID 651957;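 active = inhibition above the mean inhibition of all tested compounds plus 3 SD, set per campaign, cut at about 52% in these data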
LRH-1 inv ag: NR5A2 inverse agonism in reporter assay; inhibition, % at 3.6 µM; HEK293T StAR-luciferase reporter, LRH-1 transfected, 24 h; 360,000 tested, 0.13% active; O00482;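 active = inhibition above the mean inhibition of all tested compounds plus 3 SD, cut at about 73% in these data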
Target sequence (O00482 whole entry, looked up): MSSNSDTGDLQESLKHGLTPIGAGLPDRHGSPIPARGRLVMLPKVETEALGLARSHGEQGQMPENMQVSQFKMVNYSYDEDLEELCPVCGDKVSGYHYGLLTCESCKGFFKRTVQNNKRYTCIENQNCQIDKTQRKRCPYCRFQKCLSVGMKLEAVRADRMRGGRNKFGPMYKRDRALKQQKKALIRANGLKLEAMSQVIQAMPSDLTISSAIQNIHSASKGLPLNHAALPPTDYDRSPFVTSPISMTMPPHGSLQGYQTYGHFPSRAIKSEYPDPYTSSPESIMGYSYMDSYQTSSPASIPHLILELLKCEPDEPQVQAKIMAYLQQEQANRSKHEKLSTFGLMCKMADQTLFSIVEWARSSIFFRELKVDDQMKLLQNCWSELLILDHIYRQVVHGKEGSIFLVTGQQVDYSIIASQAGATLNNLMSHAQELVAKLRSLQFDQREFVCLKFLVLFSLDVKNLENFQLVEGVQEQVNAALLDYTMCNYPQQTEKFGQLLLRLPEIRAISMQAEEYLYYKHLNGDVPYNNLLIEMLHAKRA
Gal4-VP16 ctr: counter-screen for COUP-TFII antagonists: inhibitors of VP16; inhibition, % at 8.5 µM; 2,500 tested, 25% active; HEK293 Gal4-VP16 luciferase reporter, luminescence; shares compounds with COUP-TFII inh; in the data active = inhibition above about 13%
COUP-TFII conf: COUP-TFII (NR2F2) inhibition, confirmation assay. 2,500 tested, 45% active. inhibition, % at 8.5 µM. shares compounds with COUP-TFII inh. HEK293 NGFI-A luciferase reporter, luminescence;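 active = mean inhibition over three repeats above a set limit taken from the earlier primary screen, cut at about 38% in these data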
A number is an active result; 0 = inactive; - = no result shown; ! = a repeat was not active. Only some compounds are listed: those with a hit (about 1.3% of all), similar ones and a draw of the others.

SMILES | COUP-TFII inh | SRC1 inh | Gli-Sufu block | NCOA3 inh | SRC2 inh | LRH-1 inv ag | Gal4-VP16 ctr | COUP-TFII conf
O=[N+]([O-])c1ccc(Sc2cccc[n+]2[O-])c2nonc12 | 101 | 89 | 86 | 84 | 93 | 90 | 96 | 105
Cc1cc(C(=O)COC(=O)c2ccco2)c(C)n1Cc1ccco1 | 58 | 0 | 0 | 0 | 0 | 0 | 0 | 0
COc1cc(NC(=O)c2cccc3c(-c4cccnc4)coc23)cc(OC)c1OC | 52 | 0 | - | 0 | 0 | 0 | 0 | 0
Cc1cc(C2=NNC(=NC3CC3)SC2)c(C)n1Cc1ccco1 | 89 | 76 | 84 | 83 | 83 | 76 | 77 | 103
COC(=O)c1ccc(S(=O)(=O)N2CCCN(Cc3cccc(Br)c3F)CC2)n1C | 55 | 0 | 0 | 0 | 0 | 0 | 0 | 0
NC(=O)[C@H]1CC2(CC(c3cccc(NC(=O)COc4ccc(Cl)cc4)c3)=NO2)CN1C(=O)Cc1ccc([N+](=O)[O-])cc1 (stereo partly specified) | 74 | 0 | 0 | 0 | 0 | 0 | 0 | 66
COc1ccc(-c2coc3c(C(=O)NCc4ccc(F)c(F)c4)cccc23)c(C)c1 | 47 | 0 | - | 0 | 0 | 0 | 0 | 0
CC(=O)CSc1ccc(-c2nc3cc(C)c(C)cc3[nH]2)cn1 | 54 | 0 | 0 | 0 | 63 | 0 | 0 | 0
COc1cc(NC(=O)c2cnc(N)o2)cc(C(=O)Nc2cccc(C(F)(F)F)c2)c1 | 66! | 0 | 0 | 0 | 0 | 0 | 0 | 0
Cc1cccc(-c2cccc(NC(=O)C3CCCN(C(=O)c4csc(C)n4)C3)c2)c1 (stereo unspecified) | 42 | 0 | 0 | 0 | 0 | 0 | 0 | 0
CCOC(=O)N1CCN(C(=O)c2ccc3c(c2)sc2nc(-c4ccc(OC)cc4)cn23)CC1 | 0 | 0 | 0 | 0 | 0 | 0 | - | -
Cc1cc(C)cc(OC[C@@H](O)CN2CCC(C(O)(c3ccccc3)c3ccccc3)CC2)c1 | 0 | - | - | - | 0 | - | - | -
CCOc1ccc(-n2c(SCC(=O)Nc3ccc(Oc4ccccc4)cc3)nnc2-c2ccncc2)cc1 | 0 | - | - | - | 0 | - | - | -
COC(=O)[C@]1(CNS(=O)(=O)c2ccc(F)cc2)CC(=O)N(C)[C@@H]1c1ccccc1 | 0 | - | - | - | 0 | - | - | -
COC(=O)[C@]12C[C@H](CC(=O)N3CCN(C(=O)C4CC4)CC3)C(=O)N(Cc3ccccc3)C1=C[C@H](C(C)C)O[C@@H]2C1CC1 | 0 | - | - | - | 0 | - | - | -
CCOC(=O)c1ccc(NC(=O)C2CCCN(S(=O)(=O)c3ccc(F)cc3)C2)cc1 (stereo unspecified) | 64 | 0 | 0 | 0 | 0 | 0 | 0 | 0
CCCCNC(=O)C[C@@H]1C(=O)N2CCCC3=C2[C@@]1(C(=O)OCC)CCC3 | 0 | - | - | - | 0 | - | - | -
N#Cc1ccc2nc(-c3ccc(CN4CCC(c5nc6ccccc6[nH]5)CC4)cc3)c(-c3ccccc3)nc2c1 | 0 | - | - | - | 0 | - | - | -
O=C(Nc1cccc(S(=O)(=O)N2CCCCCC2)c1)C1CCN(C(=O)c2ccc(Cl)cc2)CC1 | 42.4 | 0 | 0 | 0 | 0 | 0 | 0 | 0
Cc1ccc(S(=O)(=O)Nc2cccc3ncccc23)cc1 | 0 | 0 | 0 | 0 | 0 | 0 | - | -
COC(=O)C1CCCN(C(=O)C2CCN(S(=O)(=O)c3ccccc3[N+](=O)[O-])CC2)C1 (stereo unspecified) | 0 | - | - | - | 0 | - | - | -
COc1ccccc1N1CCN(C(=O)c2sc3nc(-c4ccc(F)cc4)cn3c2C)CC1 | 52 | 0 | 0 | 0 | 0 | 0 | 0 | 0
C=CCn1c(C)c(/C=C/c2cc[n+](C)cc2)c2ccccc21 | 56.2 | 0 | 0 | 0 | 0 | 0 | 0 | 0
S=C(NCc1ccccn1)Nc1cccc(Cl)c1 | 0 | 0 | 0 | 0 | 0 | 0 | - | -
CCN(C(=O)CSc1nnc(C)n1Cc1ccccc1)C1CCS(=O)(=O)C1 (stereo unspecified) | 0 | 0 | 0 | 0 | 0 | 0 | - | -
SMILES | COUP-TFII inh | SRC1 inh | Gli-Sufu block | NCOA3 inh | SRC2 inh | LRH-1 inv ag | Gal4-VP16 ctr | COUP-TFII conf
COc1ccc(-c2cn3c(C)c(C(=O)N4CCN(c5ccc(F)cc5)CC4)sc3n2)cc1 | 0 | 0 | 0 | 0 | 0 | 0 | - | -
FC(F)(F)c1cnc(NNC(=S)Nc2ccccc2Cl)c(Cl)c1 | 42 | 0 | 0 | 0 | 0 | 0 | 18 | 0
COc1ccccc1N1CCN(C(=O)C2CCN(S(=O)(=O)c3ccc4c(c3)CC(C)N4C(=O)C3CC3)CC2)CC1 (stereo unspecified) | 0 | 0 | 0 | 0 | 0 | 0 | - | -
Cc1ccc(-c2[nH]c3ccccc3c2SCCNC(=O)c2ccc(S(=O)(=O)N3CCOCC3)cc2)cc1 | 47 | 0 | 0 | 0 | 0 | 0 | 0 | 0
CC(C)c1ccc(/C=C/C(=O)Nc2ccc(CN3CCOCC3)cc2)cc1 | 0 | 0 | 0 | 0 | 0 | 0 | - | -
CC(C)NC(=O)N[C@@H]1C[C@@H]2O[C@H](CO)CC[C@@H]2O[C@@H]1CCc1ccc(-c2ccccc2F)cc1 | 0 | - | - | - | 0 | - | - | -
CCCn1nc(C(=O)Nc2ccc3nc(N4CCOCC4)sc3c2)ccc1=O | 43 | 0 | 0 | 0 | 0 | 0 | 0 | 0
Cc1c(C(=O)NCc2ccc3c(c2)OCO3)sc(=O)n1Cc1ccc(S(=O)(=O)N(C)C)cc1 | 0 | 0 | - | 0 | 0 | 0 | - | -
COC(=O)c1cc2c(c3c4cc(F)ccc4n(S(=O)(=O)c4ccc(C)cc4)c13)C(=O)N(Cc1ccc(C(F)(F)F)cc1)C2 | 0 | - | - | - | 0 | - | - | -
COc1ccc(-c2csc3ncnc(NCCCO)c23)cc1 | 44 | 67 | 0 | 0 | 0 | 0 | 14 | 0
O=C(Nc1cc(Sc2ccccn2)cc([N+](=O)[O-])c1)c1cccc(F)c1 | 42.0 | 0 | 0 | 0 | 0 | 0 | 0 | 0
CC1(C)C=C2C(N(Cc3ccc4c(c3)OCO4)C(=N)N2C(=O)OCc2ccccc2)n2c(=O)n(-c3ccccc3)c(=O)n21 (stereo unspecified) | 0 | - | - | - | - | - | - | -
NS(=O)(=O)OCCCc1ccccc1 | 0 | 0 | 0 | 0 | 0 | 0 | - | -
COc1ccc(N/N=C(\C#N)C(N)=O)cc1 | 0 | 0 | 0 | 0 | 0 | 0 | - | -
COC(=O)c1ccc2nc(Nc3nc4c(F)cc(F)cc4s3)sc2c1 | 66 | 0 | 0 | 0 | 53 | 0 | 26 | 82
CC(C)[C@H]1/C(=C/C2CC2)N2C(=O)C[C@H](c3cccc(C(F)(F)F)c3)N=C2N1Cc1ccc2c(c1)OCO2 | 0 | - | - | - | - | - | - | -
CC(C)(C)c1ccc(-c2noc(CCC(=O)NC3CC3)n2)cc1 | 56 | - | - | - | - | - | 0 | 0
Cc1ccc(C(=O)N2CCCC(C(=O)c3cc(F)ccc3F)C2)s1 (stereo unspecified) | 0 | 0 | 0 | 0 | 0 | 0 | - | -
NC(=O)c1sc2nc3c(c(-c4cccnc4)c2c1N)CCC3 | 0 | 0 | 0 | 0 | 0 | 0 | - | -
CCC(NC(=O)CCc1c(C)c2cc3c4c(oc3cc2oc1=O)CCCC4)C(=O)O (stereo unspecified) | 40 | 0 | 0 | 0 | 65 | 0 | 46 | 42
Cc1ccccc1CNC(=O)CN1CCCc2ccccc21 | 0 | - | - | - | 0 | - | - | -
CCN(c1cccc(C(F)(F)F)c1)S(=O)(=O)c1ccc2c(c1)CCN2C(C)=O | 47 | 0 | 0 | 0 | 0 | 0 | 0 | 0
